# Assay results as given in article PMC7862700, “An all-to-all approach to the identification of sequence-specific readers for epigenetic DNA modifications on cytosine”.
# Columns and labels:
# Assay in all cases: DAPPL (digital affinity profiling via proximity ligation, sequencing); 10 mM Tris-HCl pH 7.5, 50 mM NaCl, 1 mM DTT, 4% glycerol, room temperature, 30 min; GST-TFs on glutathione beads, 16-mer random dsDNA library, 0.1% formaldehyde crosslink after washing; high values mean tight binding
# [1] = target: T1, FEV (Homo sapiens, UniProt Q99581 1-238); conditions: protein: recombinant; tags: N-terminal GST; dsDNA, one strand shown
# T1 sequence: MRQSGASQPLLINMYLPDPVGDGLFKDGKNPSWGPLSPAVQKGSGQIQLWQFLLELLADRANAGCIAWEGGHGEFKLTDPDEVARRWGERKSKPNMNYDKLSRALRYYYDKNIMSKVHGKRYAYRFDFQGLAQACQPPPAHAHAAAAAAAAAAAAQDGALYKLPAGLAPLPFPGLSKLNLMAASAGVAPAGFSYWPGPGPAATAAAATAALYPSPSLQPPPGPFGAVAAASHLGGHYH
# Procedure, shortened: (§1)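 Each value of binding signal is a hexamer's read frequency for a factor divided by the same hexamer's frequency in the tag-only sample. Barcoded, bead-captured GST fusions of human transcription factors made in yeast were pooled with that sample and incubated with 200 nmole of a random double-stranded 16-mer DNA library in Tris/NaCl/DTT/glycerol buffer at room temperature for 30 min. Washing, 0.1% formaldehyde crosslinking, proximity ligation, PCR and Illumina NextSeq500 sequencing followed.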
# [2] = target: ETV5 (Homo sapiens, UniProt P41161 1-510); conditions: protein: recombinant; tags: N-terminal GST; dsDNA, one strand shown
# Procedure, shortened: as §1
# [3] = target: HSF1 (Homo sapiens, UniProt Q00613 1-529); conditions: protein: recombinant; tags: N-terminal GST; chain copies: 3; dsDNA, one strand shown
# Procedure, shortened: as §1
# [4] = target: T2, SPIC (Homo sapiens, UniProt Q8N5J4 1-248); conditions: protein: recombinant; tags: N-terminal GST; dsDNA, one strand shown
# T2 sequence: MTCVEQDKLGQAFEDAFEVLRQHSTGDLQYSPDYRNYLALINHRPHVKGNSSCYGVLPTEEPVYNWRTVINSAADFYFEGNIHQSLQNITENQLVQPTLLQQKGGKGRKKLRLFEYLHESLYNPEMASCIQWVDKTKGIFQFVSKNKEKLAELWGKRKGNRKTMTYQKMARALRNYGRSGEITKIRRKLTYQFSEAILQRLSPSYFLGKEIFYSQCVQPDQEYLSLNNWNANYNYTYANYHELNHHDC
# Procedure, shortened: as §1
# [5] = target: ELF4 (Homo sapiens, UniProt Q99607 1-663); conditions: protein: recombinant; tags: N-terminal GST; dsDNA, one strand shown
# Procedure, shortened: as §1
# [6] = target: T3, ELK4 (Homo sapiens, UniProt P28324-2 1-405); conditions: protein: recombinant; tags: N-terminal GST; dsDNA, one strand shown
# T3 sequence: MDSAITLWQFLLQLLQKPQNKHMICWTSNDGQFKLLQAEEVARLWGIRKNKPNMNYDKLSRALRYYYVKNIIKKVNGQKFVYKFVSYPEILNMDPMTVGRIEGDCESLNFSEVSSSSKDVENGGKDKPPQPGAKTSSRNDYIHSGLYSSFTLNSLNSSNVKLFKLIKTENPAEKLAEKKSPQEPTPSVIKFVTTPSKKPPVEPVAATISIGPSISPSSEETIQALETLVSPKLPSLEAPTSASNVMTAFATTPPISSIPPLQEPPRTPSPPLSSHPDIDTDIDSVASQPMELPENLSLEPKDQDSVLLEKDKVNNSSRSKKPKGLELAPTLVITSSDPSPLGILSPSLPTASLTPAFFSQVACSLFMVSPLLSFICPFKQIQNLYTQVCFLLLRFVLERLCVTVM
# Procedure, shortened: as §1
# [7] = target: T4, ETV2 (Homo sapiens, UniProt O00321 1-342); conditions: protein: recombinant; tags: N-terminal GST; dsDNA, one strand shown
# T4 sequence: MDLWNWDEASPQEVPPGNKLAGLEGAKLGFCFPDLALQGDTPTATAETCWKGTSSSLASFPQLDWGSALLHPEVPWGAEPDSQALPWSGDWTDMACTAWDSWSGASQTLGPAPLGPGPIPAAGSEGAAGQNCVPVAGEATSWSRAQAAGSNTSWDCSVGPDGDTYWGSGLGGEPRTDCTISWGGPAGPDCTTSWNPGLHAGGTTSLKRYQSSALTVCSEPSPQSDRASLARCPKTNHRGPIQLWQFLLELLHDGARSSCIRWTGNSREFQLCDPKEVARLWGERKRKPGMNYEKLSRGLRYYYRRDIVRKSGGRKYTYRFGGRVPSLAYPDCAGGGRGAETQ
# Procedure, shortened: as §1
# [8] = target: T5, ELF3 (Homo sapiens, UniProt P78545 1-371); conditions: protein: recombinant; tags: N-terminal GST; dsDNA, one strand shown
# T5 sequence: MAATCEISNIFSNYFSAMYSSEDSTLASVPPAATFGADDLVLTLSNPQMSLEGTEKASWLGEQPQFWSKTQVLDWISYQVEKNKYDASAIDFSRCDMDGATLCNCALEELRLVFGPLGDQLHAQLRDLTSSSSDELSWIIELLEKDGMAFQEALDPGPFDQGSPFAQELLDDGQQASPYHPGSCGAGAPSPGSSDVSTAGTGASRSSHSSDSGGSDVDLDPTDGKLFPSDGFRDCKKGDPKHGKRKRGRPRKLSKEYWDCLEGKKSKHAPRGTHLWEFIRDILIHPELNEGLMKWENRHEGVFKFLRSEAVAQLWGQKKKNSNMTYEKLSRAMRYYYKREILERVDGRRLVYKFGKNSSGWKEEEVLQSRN
# Procedure, shortened: as §1
# [9] = target: CRX (Homo sapiens, UniProt O43186 1-299); conditions: protein: recombinant; tags: N-terminal GST; dsDNA, one strand shown
# Procedure, shortened: as §1
# [10] = target: ETV1 (Homo sapiens, UniProt P50549 1-477); conditions: protein: recombinant; tags: N-terminal GST; dsDNA, one strand shown
# Procedure, shortened: as §1
# [11] = target: T6, ERF (Homo sapiens, UniProt P50548 1-548); conditions: protein: recombinant; tags: N-terminal GST; dsDNA, one strand shown
# T6 sequence: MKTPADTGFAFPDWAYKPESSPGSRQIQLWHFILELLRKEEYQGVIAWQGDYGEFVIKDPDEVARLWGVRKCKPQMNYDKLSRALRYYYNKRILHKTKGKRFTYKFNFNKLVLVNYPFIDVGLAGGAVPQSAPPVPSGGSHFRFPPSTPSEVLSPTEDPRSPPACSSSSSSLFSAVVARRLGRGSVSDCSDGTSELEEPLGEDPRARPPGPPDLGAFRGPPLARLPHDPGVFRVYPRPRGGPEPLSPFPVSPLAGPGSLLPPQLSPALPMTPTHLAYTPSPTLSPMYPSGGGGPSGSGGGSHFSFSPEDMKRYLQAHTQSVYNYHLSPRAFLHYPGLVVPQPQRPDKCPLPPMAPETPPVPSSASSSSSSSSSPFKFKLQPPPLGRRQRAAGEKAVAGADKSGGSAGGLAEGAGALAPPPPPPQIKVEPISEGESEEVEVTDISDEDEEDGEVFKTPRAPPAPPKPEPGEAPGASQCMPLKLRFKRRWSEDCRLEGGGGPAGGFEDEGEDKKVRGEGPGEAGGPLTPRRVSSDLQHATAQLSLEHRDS
# Procedure, shortened: as §1
# [12] = target: T7, ETV3L (Homo sapiens, UniProt Q6ZN32 1-361); conditions: protein: recombinant; tags: N-terminal GST; dsDNA, one strand shown
# T7 sequence: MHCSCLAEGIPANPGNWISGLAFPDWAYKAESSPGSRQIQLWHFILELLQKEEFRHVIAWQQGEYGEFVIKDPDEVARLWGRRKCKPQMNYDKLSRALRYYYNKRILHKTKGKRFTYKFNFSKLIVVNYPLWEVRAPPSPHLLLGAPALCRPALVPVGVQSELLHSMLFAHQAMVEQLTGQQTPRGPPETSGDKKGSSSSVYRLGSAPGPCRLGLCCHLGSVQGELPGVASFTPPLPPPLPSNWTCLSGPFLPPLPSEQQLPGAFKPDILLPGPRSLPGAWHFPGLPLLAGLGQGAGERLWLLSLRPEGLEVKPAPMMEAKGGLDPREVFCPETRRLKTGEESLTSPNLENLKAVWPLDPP
# Procedure, shortened: as §1
# [13] = target: T8, ETS2 (Homo sapiens, UniProt P15036 1-469); conditions: protein: recombinant; tags: N-terminal GST; dsDNA, one strand shown
# T8 sequence: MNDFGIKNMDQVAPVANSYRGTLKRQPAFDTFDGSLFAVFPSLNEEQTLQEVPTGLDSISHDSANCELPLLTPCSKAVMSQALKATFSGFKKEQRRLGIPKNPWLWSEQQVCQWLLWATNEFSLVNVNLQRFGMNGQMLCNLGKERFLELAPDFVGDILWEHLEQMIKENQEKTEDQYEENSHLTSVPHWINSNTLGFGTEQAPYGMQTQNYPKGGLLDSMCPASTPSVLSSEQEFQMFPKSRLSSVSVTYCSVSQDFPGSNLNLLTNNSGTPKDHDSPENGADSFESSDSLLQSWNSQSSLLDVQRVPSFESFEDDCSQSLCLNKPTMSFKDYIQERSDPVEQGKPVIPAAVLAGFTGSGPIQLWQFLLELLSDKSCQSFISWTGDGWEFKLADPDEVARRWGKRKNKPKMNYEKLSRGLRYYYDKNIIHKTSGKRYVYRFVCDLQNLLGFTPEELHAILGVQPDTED
# Procedure, shortened: as §1
# [14] = target: T9, SPDEF (Homo sapiens, UniProt O95238 1-335); conditions: protein: recombinant; tags: N-terminal GST; dsDNA, one strand shown
# T9 sequence: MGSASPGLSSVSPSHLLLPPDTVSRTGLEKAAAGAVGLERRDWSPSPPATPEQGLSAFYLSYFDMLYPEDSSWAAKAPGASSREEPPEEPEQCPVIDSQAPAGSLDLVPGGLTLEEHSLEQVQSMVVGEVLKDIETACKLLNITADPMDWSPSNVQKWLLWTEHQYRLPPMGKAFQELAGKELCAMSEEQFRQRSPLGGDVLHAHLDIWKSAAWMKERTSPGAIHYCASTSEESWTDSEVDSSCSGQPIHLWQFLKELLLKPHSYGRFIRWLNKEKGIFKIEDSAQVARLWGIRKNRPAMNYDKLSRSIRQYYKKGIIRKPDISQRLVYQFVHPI
# Procedure, shortened: as §1
# [15] = target: T10, ETV7 (Homo sapiens, UniProt Q9Y603 1-341); conditions: protein: recombinant; tags: N-terminal GST; dsDNA, one strand shown
# T10 sequence: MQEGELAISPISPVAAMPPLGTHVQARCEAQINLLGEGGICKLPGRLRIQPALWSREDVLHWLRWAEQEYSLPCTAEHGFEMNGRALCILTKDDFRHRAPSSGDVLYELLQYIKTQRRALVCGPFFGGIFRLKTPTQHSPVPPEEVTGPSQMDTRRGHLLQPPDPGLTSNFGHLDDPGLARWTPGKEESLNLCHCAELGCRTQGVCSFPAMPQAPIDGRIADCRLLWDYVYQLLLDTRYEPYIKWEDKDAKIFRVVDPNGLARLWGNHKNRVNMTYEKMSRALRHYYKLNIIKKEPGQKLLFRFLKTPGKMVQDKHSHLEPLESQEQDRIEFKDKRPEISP
# Procedure, shortened: as §1
# [16] = target: T11, ELF5 (Homo sapiens, UniProt Q9UKW6-2 1-255); conditions: protein: recombinant; tags: N-terminal GST; dsDNA, one strand shown
# T11 sequence: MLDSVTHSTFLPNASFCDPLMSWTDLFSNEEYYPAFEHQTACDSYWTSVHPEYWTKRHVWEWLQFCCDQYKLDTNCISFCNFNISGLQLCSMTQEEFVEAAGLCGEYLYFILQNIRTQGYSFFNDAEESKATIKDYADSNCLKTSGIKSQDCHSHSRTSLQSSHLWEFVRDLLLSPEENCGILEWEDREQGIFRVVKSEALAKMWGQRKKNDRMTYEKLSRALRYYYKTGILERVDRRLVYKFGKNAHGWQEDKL
# Procedure, shortened: as §1
# [17] = target: T12, ETV3 (Homo sapiens, UniProt P41162-2 1-143); conditions: protein: recombinant; tags: N-terminal GST; dsDNA, one strand shown
# T12 sequence: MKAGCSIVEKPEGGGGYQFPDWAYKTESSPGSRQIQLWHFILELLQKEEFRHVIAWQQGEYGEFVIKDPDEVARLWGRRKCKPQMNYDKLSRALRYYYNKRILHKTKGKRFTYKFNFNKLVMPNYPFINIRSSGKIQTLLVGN
# Procedure, shortened: as §1
# [18] = target: ETV6 (Homo sapiens, UniProt P41212 1-452); conditions: protein: recombinant; tags: N-terminal GST; dsDNA, one strand shown
# Procedure, shortened: as §1
# Chain of HSF1 (Q00613 whole entry): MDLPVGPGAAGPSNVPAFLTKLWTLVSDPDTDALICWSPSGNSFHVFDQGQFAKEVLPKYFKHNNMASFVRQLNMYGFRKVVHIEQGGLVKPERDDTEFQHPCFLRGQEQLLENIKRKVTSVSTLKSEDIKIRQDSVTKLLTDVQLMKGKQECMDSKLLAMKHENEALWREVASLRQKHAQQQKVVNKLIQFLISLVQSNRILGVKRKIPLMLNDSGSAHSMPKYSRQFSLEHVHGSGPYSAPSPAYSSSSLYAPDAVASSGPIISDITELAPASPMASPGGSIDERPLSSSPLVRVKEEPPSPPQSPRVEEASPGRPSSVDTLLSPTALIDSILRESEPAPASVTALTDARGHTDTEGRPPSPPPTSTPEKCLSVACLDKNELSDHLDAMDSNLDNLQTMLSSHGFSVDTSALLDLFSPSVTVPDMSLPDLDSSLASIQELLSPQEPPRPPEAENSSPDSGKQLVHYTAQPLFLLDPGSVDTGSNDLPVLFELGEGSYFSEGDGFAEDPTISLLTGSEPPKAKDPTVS
# Chain of ETV5 (P41161 whole entry): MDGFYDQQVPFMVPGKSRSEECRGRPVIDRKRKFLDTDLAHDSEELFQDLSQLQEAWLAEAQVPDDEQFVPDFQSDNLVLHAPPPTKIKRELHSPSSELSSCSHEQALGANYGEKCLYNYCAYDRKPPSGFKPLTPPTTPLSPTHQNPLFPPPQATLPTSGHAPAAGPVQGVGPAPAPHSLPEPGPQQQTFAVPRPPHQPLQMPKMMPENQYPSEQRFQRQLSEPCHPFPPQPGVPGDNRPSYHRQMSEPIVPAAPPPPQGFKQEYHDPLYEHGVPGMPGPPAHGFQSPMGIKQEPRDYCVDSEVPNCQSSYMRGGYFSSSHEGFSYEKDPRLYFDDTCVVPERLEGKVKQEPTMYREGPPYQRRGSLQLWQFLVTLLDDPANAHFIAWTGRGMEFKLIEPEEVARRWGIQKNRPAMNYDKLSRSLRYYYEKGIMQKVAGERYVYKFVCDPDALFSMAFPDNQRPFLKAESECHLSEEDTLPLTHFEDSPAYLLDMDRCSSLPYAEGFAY
# Chain of CRX (O43186 whole entry): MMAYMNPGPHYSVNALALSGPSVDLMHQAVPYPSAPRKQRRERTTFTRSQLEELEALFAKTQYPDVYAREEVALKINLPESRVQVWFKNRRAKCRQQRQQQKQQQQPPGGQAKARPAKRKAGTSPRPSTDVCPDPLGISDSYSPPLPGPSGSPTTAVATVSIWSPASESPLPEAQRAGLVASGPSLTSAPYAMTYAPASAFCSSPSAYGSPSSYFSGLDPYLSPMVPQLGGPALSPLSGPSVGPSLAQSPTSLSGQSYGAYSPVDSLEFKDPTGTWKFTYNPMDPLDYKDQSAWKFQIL
# Chain of ETV1 (P50549 whole entry): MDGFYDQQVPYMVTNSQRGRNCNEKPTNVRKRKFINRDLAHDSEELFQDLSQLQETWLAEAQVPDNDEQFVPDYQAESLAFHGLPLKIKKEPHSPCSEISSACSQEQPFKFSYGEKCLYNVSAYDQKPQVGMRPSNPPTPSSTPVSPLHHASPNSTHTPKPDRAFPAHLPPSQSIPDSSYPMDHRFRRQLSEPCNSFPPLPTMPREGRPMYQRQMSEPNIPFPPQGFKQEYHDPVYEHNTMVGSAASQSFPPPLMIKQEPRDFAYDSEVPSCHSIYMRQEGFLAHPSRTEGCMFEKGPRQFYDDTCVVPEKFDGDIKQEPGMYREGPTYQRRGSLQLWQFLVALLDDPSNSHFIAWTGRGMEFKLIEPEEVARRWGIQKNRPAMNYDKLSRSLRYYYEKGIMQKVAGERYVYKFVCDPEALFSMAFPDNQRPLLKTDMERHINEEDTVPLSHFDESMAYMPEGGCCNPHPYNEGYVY
# Chain of ELF4 (Q99607 whole entry): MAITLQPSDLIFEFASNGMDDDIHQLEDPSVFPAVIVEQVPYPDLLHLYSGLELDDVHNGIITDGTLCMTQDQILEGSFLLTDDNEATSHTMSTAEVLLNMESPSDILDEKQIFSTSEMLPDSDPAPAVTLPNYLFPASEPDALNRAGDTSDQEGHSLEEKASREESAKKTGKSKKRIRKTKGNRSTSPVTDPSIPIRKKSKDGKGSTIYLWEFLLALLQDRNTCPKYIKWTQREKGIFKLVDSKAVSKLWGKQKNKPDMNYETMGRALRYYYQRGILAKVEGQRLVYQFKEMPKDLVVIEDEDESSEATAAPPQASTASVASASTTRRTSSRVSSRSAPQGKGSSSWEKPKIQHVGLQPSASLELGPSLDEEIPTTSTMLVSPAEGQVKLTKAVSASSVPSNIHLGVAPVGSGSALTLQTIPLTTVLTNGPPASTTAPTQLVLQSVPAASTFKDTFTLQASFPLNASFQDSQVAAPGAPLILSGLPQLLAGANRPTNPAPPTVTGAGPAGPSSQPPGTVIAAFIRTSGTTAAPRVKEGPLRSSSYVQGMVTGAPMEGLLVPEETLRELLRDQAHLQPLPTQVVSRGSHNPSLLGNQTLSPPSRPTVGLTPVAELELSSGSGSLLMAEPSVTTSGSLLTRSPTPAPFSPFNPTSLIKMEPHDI
# Chain of ETV6 (P41212 whole entry): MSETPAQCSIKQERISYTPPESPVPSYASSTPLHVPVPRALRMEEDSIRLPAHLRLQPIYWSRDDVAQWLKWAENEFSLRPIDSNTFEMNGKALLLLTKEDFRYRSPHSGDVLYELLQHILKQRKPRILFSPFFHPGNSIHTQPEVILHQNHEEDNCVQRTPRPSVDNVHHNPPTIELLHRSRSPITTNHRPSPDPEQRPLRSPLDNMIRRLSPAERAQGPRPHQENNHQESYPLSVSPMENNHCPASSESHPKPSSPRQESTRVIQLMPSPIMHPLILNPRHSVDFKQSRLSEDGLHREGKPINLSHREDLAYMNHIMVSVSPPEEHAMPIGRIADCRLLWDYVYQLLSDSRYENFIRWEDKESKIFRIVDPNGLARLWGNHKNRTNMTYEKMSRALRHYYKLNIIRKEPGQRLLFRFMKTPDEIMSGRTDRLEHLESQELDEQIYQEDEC
sequence,measurement,setting,value
CTGCAT,binding signal,[1],"1.54 fold enrichment (6-mer frequency, TF over GST control)"
same,binding signal,[2],"1.46 fold enrichment (6-mer frequency, TF over GST control)"
same,binding signal,[3],"1.12 fold enrichment (6-mer frequency, TF over GST control)"
same,binding signal,[4],"1.32 fold enrichment (6-mer frequency, TF over GST control)"
same,binding signal,[5],"1.43 fold enrichment (6-mer frequency, TF over GST control)"
same,binding signal,[6],"1.39 fold enrichment (6-mer frequency, TF over GST control)"
same,binding signal,[7],"1.28 fold enrichment (6-mer frequency, TF over GST control)"
same,binding signal,[8],"1.4 fold enrichment (6-mer frequency, TF over GST control)"
same,binding signal,[9],"1.12 fold enrichment (6-mer frequency, TF over GST control)"
same,binding signal,[10],"1.29 fold enrichment (6-mer frequency, TF over GST control)"
same,binding signal,[11],"1.38 fold enrichment (6-mer frequency, TF over GST control)"
same,binding signal,[12],"1.66 fold enrichment (6-mer frequency, TF over GST control)"
same,binding signal,[13],"1.4 fold enrichment (6-mer frequency, TF over GST control)"
same,binding signal,[14],"1.57 fold enrichment (6-mer frequency, TF over GST control)"
same,binding signal,[15],"1.41 fold enrichment (6-mer frequency, TF over GST control)"
same,binding signal,[16],"1.29 fold enrichment (6-mer frequency, TF over GST control)"
same,binding signal,[17],"1.24 fold enrichment (6-mer frequency, TF over GST control)"
same,binding signal,[18],"1.25 fold enrichment (6-mer frequency, TF over GST control)"
